# MBNL1 CUG block = blocks human MBNL1 binding to CUG repeat RNA; TR-FRET MBNL1-His/biotin-(CUG)12 binding, 665/545 ratio; Q9NR56; Potency, µM (series often up to 57.5 µM), without a hit: top-dose activity change, negative = inhibition, actives largely listed as inhibitors; 280,000 compounds, 0.036% hits; active = well fitted inhibition curve with a large enough effect in the signal ratio, with a control signal flat, not every such curve was filed as active; inconclusive = small, poorly fitted or top-dose-only effect, or effect the other way, or a change in a side signal; inactive = no such curve, though single readings can be large or run the other way; the % refers to the signal ratio; note: potency is the fitted concentration of half-maximal effect; % is set by controls: 0 for no effect and ±100 for the full control effect
#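 His-tagged MBNL1 binding to biotinylated (CUG)12 RNA was measured by TR-FRET using terbium anti-His antibody (0.055 ng/ul final) and streptavidin-XL665 (5 nM final). Compounds were titrated 92 nM to 58 uM; 60 min at room temperature.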
# Gal4-VP16 FLuc = Gal4-VP16 reporter inhibition counter-screen. 310,000 compounds, 3.5% hits. Drosophila S2 Gal4-VP16 UAS-luciferase, luminescence, 20 h. Potency, µM (doses to about 53.6 µM), for the others: at the highest dose activity, negative = inhibition, most hits filed as inhibitors;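 note: Gal4-VP16 expression switched on by copper sulfate through the metallothionein promoter; potency is the fitted concentration of half-maximal effect; % is set by controls: 0 for no effect and ±100 for the full control effect; nearly all actives have a fitted effect of over 50% in size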
# CtBP-E1A blk = CtBP/E1A binding inhibition; 340,000 compounds, 0.49% hits; AlphaScreen GST-E1A/His-CtBP binding, 1536-well; hits give low values; activity change, % (no concentration beside the values); in the data active = activity change below about -65%; inconclusive = mostly about -30% to -63%; note: % is set by controls: 0 for no effect and ±100 for the full control effect
#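 Protein mix (5X: 125 nM each GST-E1A, His-CtBP) was incubated with pinned compound 2 h at 37 deg C in dark, in 50 mM Tris pH 8.0 buffer with 300 mM NaCl. Glutathione donor and nickel acceptor beads followed; AlphaScreen signal read after 1 h.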
# CBFb-RUNX1 inh = CBF-beta/RUNX1 interaction disruption; Q01196+Q13951; AlphaScreen CBFb-His/RUNX1-biotin binding, biochemical; Potency, µM (doses to about 59.8 µM), for the others: at the highest dose activity, negative = inhibition, most hits filed as inhibitors; 230,000 tested, under 10 active; AID 1477; note: % of control where 0% means no effect
#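 CBF-beta (His) and RUNX1 (biotin), 30 nM each; 20 min preassociation; + compound, 15 min; + beads 50 ng each (Ni, streptavidin), 90 min; RT; AlphaScreen read.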
# RORg inh = ROR gamma (mouse) transcription inhibition; 310,000 compounds, 5.4% hits; P51450; Potency, µM (doses to about 53.6 µM), for inactives: top-dose activity change, negative = inhibition, most hits filed as inhibitors; AID 2551; Drosophila S2 Gal4-RORgamma UAS-luciferase reporter, 20 h; note: potency is the fitted concentration of half-maximal effect; % is set by controls: 0 for no effect and ±100 for the full control effect; nearly all actives have a fitted effect of over 60% in size
# Target sequence (P51450 whole entry, looked up, the tested form may be a part): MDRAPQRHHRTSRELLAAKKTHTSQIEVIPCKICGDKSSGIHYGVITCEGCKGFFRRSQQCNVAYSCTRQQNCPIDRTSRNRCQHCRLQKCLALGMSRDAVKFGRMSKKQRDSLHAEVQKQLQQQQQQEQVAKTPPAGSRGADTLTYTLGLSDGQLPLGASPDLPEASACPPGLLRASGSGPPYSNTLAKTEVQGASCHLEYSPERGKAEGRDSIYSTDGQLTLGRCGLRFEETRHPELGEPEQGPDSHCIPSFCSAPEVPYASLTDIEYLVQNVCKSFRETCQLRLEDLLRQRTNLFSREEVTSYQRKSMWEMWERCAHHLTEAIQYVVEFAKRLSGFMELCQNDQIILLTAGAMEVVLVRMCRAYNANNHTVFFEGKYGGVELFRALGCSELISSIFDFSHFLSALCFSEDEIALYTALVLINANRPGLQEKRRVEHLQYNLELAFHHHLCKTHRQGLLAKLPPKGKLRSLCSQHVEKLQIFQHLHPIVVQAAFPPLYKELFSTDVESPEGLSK
#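 Schneider cells (Drosophila), stable Gal4 DBD–ROR gamma + UAS-luc; 1 hr cmpd preincubation; Cu2+ induction 700 uM final; 20 hr ambient; luminescence.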
# Six1-Eya2 inh = blocks human Six1 binding to Eya2. AID 651725. Q15475+O00167. 360,000 compounds, 0.56% hits. activity change, % (no concentration beside the values). AlphaScreen GST-Six1/His-Eya2 binding, biochemical; hits give low values; in the data active = activity change below about -65%; inconclusive = mostly about -30% to -63%; note: % is set by controls: 0 for no effect and ±100 for the full control effect
#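 Homogeneous AlphaScreen proximity assay pairing GST-Six1 with His-tagged Eya2 (added as 5X mix: 250 nM and 500 nM) in 50 mM Tris pH 8.0, 300 mM NaCl, 1 mM TCEP. Glutathione donor and nickel acceptor beads; 1 h, 37 °C, dark.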
# The depositor's hits bear a star; ? = inconclusive; . = no result shown; [ ] = another dose, or the depositor's remark. Rows were chosen to be rich in hits. Some 5.5% of all compounds tested hit in one or more screens of this group. Unless noted, calls come from the whole dose curve; as a rule, active = well fitted curve in the direction sought with a large enough effect; inconclusive = small, poorly fitted or top-dose-only effect, or another doubt; inactive = no such curve, though single readings can be large; an effect the other way counts as inactive or inconclusive.
SMILES,MBNL1 CUG block,Gal4-VP16 FLuc,CtBP-E1A blk,CBFb-RUNX1 inh,RORg inh,Six1-Eya2 inh
O=C(/C=C1\OCc2ccccc21)OCc1ccccc1,.,.,-1,.,.,2
O=C(NC12CC3CC(CC(C3)C1)C2)c1cccc(OC(F)F)c1,-2%,8%,3,.,-17%,11
O=C(c1ccc(CS(=O)Cc2ccc(Cl)cc2)o1)N1CCN(C2CCCCC2)CC1 (centres undefined),.,.,-14,.,.,5
c1cnc2c(OCc3nc4ccccc4[nH]3)cccc2c1,15%,?,11,6%,?,2
CCCCNC(=S)N(C)/N=C/c1ccc(OCC(=O)Nc2c(C)cc(C)cc2C)c(OC)c1,.,3%,0,7%,-1%[10 µM],-6
CC(C)c1ccc(/C=C/C(=O)NC(=S)NN2CCOCC2)cc1,5%,4.5µM*,-12,.,4µM*,15
Cc1cc(=O)n2[nH]c(-c3ccccc3)cc2n1,-4%,5%,1,3%,-7%,-3
COC(=O)/C=C1/S/C(=N/NC(=O)c2ccccc2)NC1=O,14%,0%,-12,5%,2.8µM*,6
COc1cccc2nc3cc(C)c(C)cc3nc12,?,?,.,7%,10µM*,-11
CN(C)c1ccc(C(=O)/C=C/c2ccccc2)cc1,8%,?,4,-1%,11µM*,-4
O=C1NC[C@@H](CCCCN2C[C@H](Cc3ccccc3)N(Cc3ccccc3)C(=O)C2=O)N(Cc2ccccc2)C1=O,.,.,2,.,.,-8
CCN(CC(=O)Nc1c(F)cccc1F)C(=O)Cc1ccc2c(c1)CCC2,.,.,0,.,.,0
COc1ccc(S(=O)(=O)N2CC(C)N(C(=O)N(C)C)C2C)cc1 (centres undefined),0%,-2%,-1,.,-2%,10
CC1Cc2ccccc2N1C(=S)NC(=O)c1ccco1 (centres undefined),0%,4µM*,1,-30%,4.5µM*,5
CCCCCCOC(=O)C(C#N)c1nc2ccccc2nc1N1CCN(CC)CC1 (centres undefined),?,?,-30,-17%,10µM*,-28
CCCCCCCC/C=C\CCCCCCCCOC[C@H](COP(=O)([O-])OCC[N+](C)(C)C)OC(C)=O,.,1%,.,-9%,-16%,.
COc1ccc(OCCCn2cc(/C=C3/C(=N)N4C=C(C)SC4=NC3=O)c3ccccc32)cc1,.,1.6µM*,1,16%,0.79µM*,-3
c1ccc(COc2cccc(CNCc3ccccn3)c2)cc1,-3%,-19%,-27,9%,11µM*,-28
c1ccc(Nc2nc(N3CCCCC3)nc(N3CCCCC3)n2)cc1,-3%,6%,9,1%,-19%,10
COc1ccc(-n2c(SCC(=O)N(C)C3CCS(=O)(=O)C3)nc3ccc(O)cc3c2=O)cc1OC (centres undefined),.,.,1,.,.,9
CC1=C(c2ccccc2)C(=S)NC(C)(C)C1,0%,7.1µM*,3,3%,2.5µM*,3
COc1ccc(-c2cnnn2-c2ccc([N+](=O)[O-])cc2)cc1,?,28%,2,.,9%,-2
CCCN(C(=O)c1cccc(-n2cccc2)c1)c1c(N)n(Cc2ccccc2)c(=O)[nH]c1=O,.,.,23,.,.,-5
CC(=O)N1CCC2(CC1)CCN(c1ncccn1)CC2,.,-8%,.,.,21%,.
C/C(=N\NC(=O)c1cc(-c2ccc(Cl)s2)[nH]n1)c1ccncc1,4%,11%,-12,.,?,2
SMILES,MBNL1 CUG block,Gal4-VP16 FLuc,CtBP-E1A blk,CBFb-RUNX1 inh,RORg inh,Six1-Eya2 inh
CC(=O)OC[C@H]1O[C@@](COC(C)=O)(O[C@H]2O[C@H](COC(C)=O)[C@@H](OC(C)=O)[C@H](OC(C)=O)[C@H]2OC(C)=O)[C@@H](OC(C)=O)[C@@H]1OC(C)=O,.,3%,.,.,-1%,.
Oc1ccc(N=Nc2c(O)ccc3ccccc23)cc1,?,13µM*,-75*,.,?,-70*
CCOc1ccc(NC(=O)CN(C)C(=O)c2cn(-c3ccccc3)nc2-c2cccs2)cc1OCC,4%,-7%,6,.,23%,-12
COc1cc2c(cc1OC)C(c1ccc(-c3ccc(Cl)c(Cl)c3)o1)=NCC2,?,?,-18,-11%,13µM*,-13
COc1cc(NC(=O)Cn2ncc(Cl)c(Cl)c2=O)c(C)cc1[N+](=O)[O-],.,7.1µM*,7,-2%,2µM*,2
CCOC(=O)N1CCN(CCC(=O)Nc2ccc(F)c(F)c2)CC1,0%,-8%,8,.,-18%,2
CCNC(=S)N/N=C/c1ccc(OCc2ccc(C(=O)OC)cc2)cc1,-1%,?,7,0%,3.2µM*,1
COc1ccc(C(=O)NC(=S)N(Cc2ccccc2)Cc2ccccc2)cc1,5%,0.56µM*,-18,?,0.16µM*,-20
COc1ccc(CNC(=O)/C=C/[C@H]2O[C@@H](n3cc(C)c(=O)[nH]c3=O)C[C@@H]2O)cc1,.,.,7,.,.,2
O=[N+]([O-])c1ccccc1S(=O)c1ccccc1[N+](=O)[O-],.,.,0,.,.,-3
N#C/C(=N\Nc1ccc(S(=O)(=O)N2CCCCC2)cc1)C(N)=S,.,-22%,-6,-25%,?,28
Cc1nn(CC(=O)N(C)c2c(N)n(Cc3ccccc3)c(=O)[nH]c2=O)c(C)c1[N+](=O)[O-],.,.,-8,.,.,9
Cc1cccc(NC(=S)NCCSc2ccc(Cl)cc2)c1,-2%,7.1µM*,0,-1%,3.2µM*,4
O=C(CCN1CCCCC1=O)NC1CCCN(Cc2ccc(Cl)cc2)C1 (centres undefined),-2%,-6%,5,.,12%,-1
O=S(=O)(Nc1ncccn1)c1ccc(NC(=S)Nc2cccc(Cl)c2)cc1,.,?,.,2%,11µM*,.
CCOc1ccc(NC(=S)NC(C)c2cccs2)cc1 (centres undefined),14%,5µM*,-15,0%,3.2µM*,-6
Cc1nn2c([nH]c(=O)c3ccccc32)c1C=O,-6%,11µM*,-25,3%,4.5µM*,-21
CN(C)c1ccc(/C=N/NC(N)=S)cc1[N+](=O)[O-],?,?,5,-15%,18µM*,-6
CCC(C)c1ccc(NC(=S)NCc2ccccc2OC)cc1 (centres undefined),-4%,8.9µM*,-7,-1%,2.2µM*,-15
O=C(N/N=C/c1c[nH]c2ccccc12)c1[nH]c2ccc(Br)cc2c1-c1ccccc1,-3%,?,-3,7%,16µM*,-5
COc1ccc(CCN(Cc2nc3ccccc3c(=O)[nH]2)C(=O)C2CC2)cc1,4%,13µM*,-20,3%,3.2µM*,18
CN1CCN(C(c2ccc(C(F)(F)F)cc2)c2ccc3cccnc3c2O)CC1 (centres undefined),7%,1.6µM*,-84*,.,3.2µM*,?
O=C(CC(Nc1ccccc1Cl)C(=O)O)c1ccccc1 (centres undefined),-8%,27%[10 µM],5,-1%,7.1µM*,-10
